# Records with an inconclusive call do not appear. The source made the active and inactive calls. Rule for the calls: active = hit-call score of the fitted dose curve at least 0.9, where 1 is the maximum; inconclusive = response in the unintended direction; inactive = score below 0.9.
# Target: rat Acetylcholinesterase (AChE), Ache (gene 83817) (UniProt P37136)
# Test: NVS_ENZ_rAChE: NovaScreen (NVS) Enzymatic Assay for rat Acetylcholinesterase (AChE) (AID 2283233)
# In short: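 Rat brain membrane acetylcholinesterase activity measured colorimetrically 0.33 h after compound addition, loss of signal relative to DMSO. Primary screen in duplicate at 25 uM; actives re-run as concentration-response with 50 uM top concentration.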
# rat Acetylcholinesterase (AChE), Ache (gene 83817), sequence (P37136 whole entry, looked up): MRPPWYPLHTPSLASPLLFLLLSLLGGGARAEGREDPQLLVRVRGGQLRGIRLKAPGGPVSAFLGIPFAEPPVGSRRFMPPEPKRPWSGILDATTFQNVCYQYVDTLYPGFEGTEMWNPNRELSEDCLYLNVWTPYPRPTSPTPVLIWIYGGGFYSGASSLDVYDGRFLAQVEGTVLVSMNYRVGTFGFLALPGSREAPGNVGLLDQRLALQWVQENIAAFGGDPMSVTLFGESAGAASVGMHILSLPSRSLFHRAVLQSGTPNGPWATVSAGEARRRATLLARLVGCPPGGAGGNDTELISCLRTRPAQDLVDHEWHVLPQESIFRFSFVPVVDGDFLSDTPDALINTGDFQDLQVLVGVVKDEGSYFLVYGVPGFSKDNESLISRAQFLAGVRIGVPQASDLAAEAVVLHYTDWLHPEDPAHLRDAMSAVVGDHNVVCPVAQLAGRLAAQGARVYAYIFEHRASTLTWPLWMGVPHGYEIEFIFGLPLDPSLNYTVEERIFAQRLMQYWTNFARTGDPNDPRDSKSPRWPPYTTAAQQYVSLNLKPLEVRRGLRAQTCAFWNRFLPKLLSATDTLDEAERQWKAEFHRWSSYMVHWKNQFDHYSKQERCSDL
SMILES,outcome,AC50
Nc1c(Cl)c(Cl)nc(C(=O)O)c1Cl,inactive,
N#CN=C1SCCN1Cc1ccc(Cl)nc1,,16.6 µM (active)
O=c1n(Cl)c(=O)n(Cl)c(=O)n1Cl,inactive,
COP(=S)(OC)SCn1nnc2ccccc2c1=O,inactive,
CC(C)N1C(=O)N(c2ccccc2)CSC1=NC(C)(C)C,inactive,
CCOP(=O)(OCC)Oc1nc(Cl)c(Cl)cc1Cl,,0.488 µM (active)
CNC(=O)Oc1cccc2ccccc12,,6.15 µM (active)
CCNC(=O)NC(=O)C(C#N)=NOC,inactive,

# Target: rat Catechol-O-Methyl Transferase (COMT), Comt (gene 24267) (UniProt P22734)
# Test: NVS_ENZ_rCOMT: NovaScreen (NVS) Enzymatic Assay for rat Catechol-O-Methyl Transferase (COMT) (AID 2283235)
# In short: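 Cell-free enzyme activity with protein extracted from rat dorsal striatum, measured by HPLC with absorbance detection. Compounds screened at 25 uM in duplicate; actives then run in concentration-response up to 50 uM, loss of signal versus DMSO.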
# rat Catechol-O-Methyl Transferase (COMT), Comt (gene 24267), sequence (P22734 whole entry, looked up): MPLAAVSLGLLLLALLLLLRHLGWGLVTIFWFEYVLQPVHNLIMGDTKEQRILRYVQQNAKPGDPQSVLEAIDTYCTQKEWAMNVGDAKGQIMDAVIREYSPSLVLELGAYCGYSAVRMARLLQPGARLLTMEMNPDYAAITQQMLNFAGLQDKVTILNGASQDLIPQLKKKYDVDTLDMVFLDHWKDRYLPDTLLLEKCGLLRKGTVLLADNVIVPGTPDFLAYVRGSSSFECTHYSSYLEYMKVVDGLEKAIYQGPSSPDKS
SMILES,outcome,AC50
O=P(O)(O)CCCl,inactive,
Cc1nc(N(C)C)nc(OC(=O)N(C)C)c1C,,0.991 µM (active)
CCOP(=O)(OCC)Oc1nc(Cl)c(Cl)cc1Cl,inactive,
O=C1C2CC=CCC2C(=O)N1SC(Cl)(Cl)Cl (configuration not stated),inactive,

# Target: rat Constitutive Nitric Oxide Synthase (CNOS), Nos1 (gene 24598) (UniProt P29476)
# Test: NVS_ENZ_rCNOS: NovaScreen (NVS) Enzymatic Assay for rat Constitutive Nitric Oxide Synthase (CNOS) (AID 2283236)
# In short: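 Enzyme activity in rat brain membrane preparation, read 1 h after dosing by filter-based radiometric scintillation counting. Primary screen in duplicate at 25 uM; actives (e.g., ≥30% inhibition) then run in concentration-response up to 50 uM.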
# rat Constitutive Nitric Oxide Synthase (CNOS), Nos1 (gene 24598), sequence (P29476 whole entry, looked up): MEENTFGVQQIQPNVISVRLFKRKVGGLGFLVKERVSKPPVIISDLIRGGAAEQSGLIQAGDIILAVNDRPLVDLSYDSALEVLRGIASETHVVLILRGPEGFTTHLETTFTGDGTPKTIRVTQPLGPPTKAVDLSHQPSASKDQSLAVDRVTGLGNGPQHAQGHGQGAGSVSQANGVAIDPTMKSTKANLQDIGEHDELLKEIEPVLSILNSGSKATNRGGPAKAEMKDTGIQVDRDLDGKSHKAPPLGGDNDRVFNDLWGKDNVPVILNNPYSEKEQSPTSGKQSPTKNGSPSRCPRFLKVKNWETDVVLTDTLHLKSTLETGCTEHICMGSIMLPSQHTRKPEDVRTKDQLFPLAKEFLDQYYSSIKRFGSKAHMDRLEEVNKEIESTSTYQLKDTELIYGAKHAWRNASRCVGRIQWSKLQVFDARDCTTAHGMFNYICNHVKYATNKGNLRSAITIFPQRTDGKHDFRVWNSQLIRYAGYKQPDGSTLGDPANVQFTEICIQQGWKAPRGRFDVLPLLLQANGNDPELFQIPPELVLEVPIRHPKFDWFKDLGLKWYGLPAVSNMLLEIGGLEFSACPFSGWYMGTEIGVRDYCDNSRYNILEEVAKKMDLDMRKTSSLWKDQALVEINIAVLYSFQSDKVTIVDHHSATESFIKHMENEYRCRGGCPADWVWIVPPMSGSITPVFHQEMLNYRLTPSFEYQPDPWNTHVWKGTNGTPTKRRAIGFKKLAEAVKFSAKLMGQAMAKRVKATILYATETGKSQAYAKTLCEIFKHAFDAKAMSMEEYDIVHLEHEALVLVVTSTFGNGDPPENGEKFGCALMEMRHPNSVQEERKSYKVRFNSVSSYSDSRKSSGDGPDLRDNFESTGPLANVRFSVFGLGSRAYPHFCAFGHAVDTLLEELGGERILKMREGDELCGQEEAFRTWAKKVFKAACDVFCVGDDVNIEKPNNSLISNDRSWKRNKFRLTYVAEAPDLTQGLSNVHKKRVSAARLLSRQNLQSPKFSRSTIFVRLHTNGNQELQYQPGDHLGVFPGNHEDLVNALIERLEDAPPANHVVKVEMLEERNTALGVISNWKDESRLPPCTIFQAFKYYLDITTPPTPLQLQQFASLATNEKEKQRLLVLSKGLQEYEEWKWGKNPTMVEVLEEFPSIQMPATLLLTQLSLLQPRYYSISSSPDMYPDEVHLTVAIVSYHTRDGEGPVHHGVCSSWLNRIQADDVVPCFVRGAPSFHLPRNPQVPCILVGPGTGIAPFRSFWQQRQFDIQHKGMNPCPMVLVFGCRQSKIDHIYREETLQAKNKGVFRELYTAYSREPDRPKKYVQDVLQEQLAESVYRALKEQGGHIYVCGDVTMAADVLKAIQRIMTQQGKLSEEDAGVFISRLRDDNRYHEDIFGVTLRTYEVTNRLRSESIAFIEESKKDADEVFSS
SMILES,outcome,AC50
CN=C=S,inactive,
CS(=O)(=O)c1ccc(C(=O)C2C(=O)CCCC2=O)c([N+](=O)[O-])c1,inactive,
CC(C)NC(=O)N1CC(=O)N(c2cc(Cl)cc(Cl)c2)C1=O,,25 µM (active)
COP(=S)(OC)SCn1nnc2ccccc2c1=O,inactive,
CCN(CC)c1nc(C)cc(OP(=S)(OC)OC)n1,inactive,
COc1ccc(-c2ccccc2)cc1NNC(=O)OC(C)C,inactive,
COC(=O)c1c(C(F)F)nc(C(F)(F)F)c(C2=NCCS2)c1CC(C)C,inactive,
CCNC(=O)NC(=O)C(C#N)=NOC,,9.03 µM (active)

# System: rat Monoamine Oxidase, MAO-A, Peripheral (MAOAP), gene 29253
# Test: NVS_ENZ_rMAOAP: NovaScreen (NVS) Enzymatic Assay for rat Monoamine Oxidase, MAO-A, Peripheral (MAOAP) (AID 2283237)
# In short: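 Rat liver mitochondrial membranes served as the MAO-A source, with enzyme activity measured by radiometric scintillation counting 1.17 hours after dosing. Loss of signal was fitted against DMSO; primary screen used 25 uM in duplicate, follow-up used concentration series.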
SMILES,outcome,AC50
COP(=S)(OC)SCn1nnc2ccccc2c1=O,inactive,
CCCCC(C#N)(Cn1cncn1)c1ccc(Cl)cc1 (configuration not stated),inactive,
CC(C)N1C(=O)N(c2ccccc2)CSC1=NC(C)(C)C,inactive,
Cc1nc(N(C)C)nc(OC(=O)N(C)C)c1C,,10.4 µM (active)
COc1ccc(-c2ccccc2)cc1NNC(=O)OC(C)C,,0.31 µM (active)
COC(=O)c1c(C(F)F)nc(C(F)(F)F)c(C2=NCCS2)c1CC(C)C,inactive,
COc1cc(OC)nc(NC(=O)NS(=O)(=O)c2ncccc2OCC(F)(F)F)n1,inactive,
